Records with an inconclusive call do not appear. The source made the active and inactive calls. Calls come from the whole dose curve; as a rule, active = well fitted curve in the direction sought with a large enough effect in the repeat runs; inconclusive = weak or mixed curves; inactive = no such curve, though single readings can be large; an effect the other way counts as inactive or inconclusive.
assay: Human pregnane X receptor (PXR) small molecule agonists, qHTS cell viability counter screen (AID 1346977); conditions: PXR-Luc HepG2 viability, CellTiter-Fluor, 24 h; series mostly up to 92.4 µM; activity change, negative = cytotoxicity: at the top concentration; note: nearly all actives have a fitted effect of over 50% in size
In short: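 HepG2 cells stably carrying the PXR-Luc reporter are cultured with 5% charcoal-stripped FBS and treated with compounds for 24hr. CellTiter-Fluor is added at 23hr and fluorescence is read after 1hr.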
% is set by controls: 0 for no effect and ±100 for the full control effect; potency is the fitted concentration of half-maximal effect.

Structure (SMILES)	activity change, negative = cytotoxicity	Potency
NC1CCC(CC2CCC(N)CC2)CC1 (stereo not drawn)	-10.8% (inactive)	
O=S(=O)(O)F	3.9% (inactive)	
CC[C@H](C)[C@H]1O[C@]2(C=C[C@@H]1C)C[C@@H]1C[C@@H](C/C=C(\C)[C@@H](O[C@H]3C[C@H](OC)[C@@H](O[C@H]4C[C@H](OC)[C@@H](NC)[C@H](C)O4)[C@H](C)O3)[C@@H](C)/C=C/C=C3\CO[C@@H]4[C@H](O)C(C)=C[C@@H](C(=O)O1)[C@]34O)O2		6.86 µM (active)
O=S1(=O)OCC2C(CO1)C1(Cl)C(Cl)=C(Cl)C2(Cl)C1(Cl)Cl (stereo not drawn)	-26% (inactive)	
C#CCO	11.2% (inactive)	
C=CCOC(=O)c1ccccc1N	10.5% (inactive)	
CN/C(=N\[N+](=O)[O-])NCc1cnc(Cl)s1	-6.7% (inactive)	
CC(C)NCC(O)c1ccccc1Cl (stereo not drawn)	4.75% [at 42.5 µM] (inactive)	
O=C(O)[C@H](O)[C@@H](O)C(=O)O	1.35% (inactive)	
CC(C)[C@@H](Nc1ccc(C(F)(F)F)cc1Cl)C(=O)OC(C#N)c1cccc(Oc2ccccc2)c1 (stereo partly drawn)	3.05% (inactive)	
CCC1(CC)C(=O)N=C(O)NC1=O	0.28% (inactive)	
CC(=O)[O][Pb]([c]1ccccc1)([c]1ccccc1)[c]1ccccc1		4.33 µM (active)
CC(C)c1c(CN(C)C(C)Cc2ccccc2)n(C)n(-c2ccccc2)c1=O (stereo not drawn)	-2.09% [at 42.5 µM] (inactive)	
Cc1nn(-c2cc(NS(C)(=O)=O)c(Cl)cc2Cl)c(=O)n1C(F)F	9.76% (inactive)	
CCNS(=O)(=O)C(F)(F)C(F)(F)C(F)(F)C(F)(F)C(F)(F)C(F)(F)C(F)(F)C(F)(F)F	-22.5% (inactive)	
CCOP(=S)(OCC)Oc1cc(C)nc(N(CC)CC)n1	12.3% (inactive)	
CNN	-4.25% (inactive)	
O=P(Cl)(Cl)Cl	6.69% (inactive)	
CCCCN(CCCC)C(=S)[S-].CCCCN(CCCC)C(=S)[S-].[Ni+2]	3.65% [at 42.5 µM] (inactive)	
CCOP(=O)(OCC)Oc1cc(C)nc(C(C)C)n1	12.3% (inactive)	

Structure (SMILES)	activity change, negative = cytotoxicity	Potency
CSSC	-22.3% (inactive)	
O=Cc1ccccc1	5.28% (inactive)	
O=[N+]([O-])C(Br)Br	21% (inactive)	
CNC(=O)O/N=C(\C)C(C)S(C)(=O)=O (stereo not drawn)	-4.06% [at 872 µM] (inactive)	
O=NN(CCO)CCO	21.7% (inactive)	
Clc1c(Cl)c(Cl)c(Cl)c(Cl)c1Cl	0.664% [at 8.39 µM] (inactive)	
COc1ccc(Cc2nccc3cc(OC)c(OC)cc23)cc1OC		9.44 µM (active)
CC(C)N(C(=O)SC/C(Cl)=C/Cl)C(C)C	15.1% (inactive)	
Nc1c(Cl)c(Cl)c(Cl)c(Cl)c1Cl	-1.22% (inactive)	
O=C(NC(=O)c1c(F)cccc1F)Nc1ccc(Oc2ccc(C(F)(F)F)cc2Cl)cc1F	-31.5% (inactive)	
CC(C)=CCN1CC[C@@]2(C)c3cc(O)ccc3C[C@@H]1[C@@H]2C		17 µM (active)
C=CC(=C)C	-0.447% (inactive)	
CCCN	-0.241% (inactive)	
BrCCCBr	4.12% (inactive)	
Nc1ccccc1-c1ccccc1	-3.84% (inactive)	
O.O.O.O=C([O-])[C@H]([O-])[C@@H]([O-])C(=O)[O-].O=C([O-])[C@H]([O-])[C@@H]([O-])C(=O)[O-].[K+].[K+].[Sb+3].[Sb+3]	-10.9% (inactive)	
CCC[CH2][Sn]([CH2]CCC)([CH2]CCC)[CH2]CCC		15.4 µM (active)
C[N+]1(C)[C@@H]2CC[C@H]1CC(OC(=O)C(CO)c1ccccc1)C2 (stereo partly drawn)	4.63% [at 42.5 µM] (inactive)	
O=c1c2ccccc2c(=O)c2c1cc(Cl)c1[nH]c3c([nH]c12)c(Cl)cc1c(=O)c2ccccc2c(=O)c13	10.8% (inactive)	

assay: Caspase-3/7 induction in HepG2 cells by small molecules, qHTS assay (AID 1346978); conditions: HepG2 caspase-3/7 activation, Caspase-Glo luminescence, 17 h; series mostly up to 92.4 µM; caspase activation: at the top concentration; note: nearly all actives have a fitted effect of over 15% in size
In short: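 Wild-type HepG2 cells, 2,000/well, settled 5 hr at 37 C and 5% CO2, then compound-treated for 17 hr; caspase-3/7 activity read by luminescent Caspase-Glo 3/7 after 30 min at room temperature.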

Structure (SMILES)	caspase activation	Potency
NC1CCC(CC2CCC(N)CC2)CC1 (stereo not drawn)	1.5% (inactive)	
O=S(=O)(O)F	1.3% (inactive)	
CC[C@H](C)[C@H]1O[C@]2(C=C[C@@H]1C)C[C@@H]1C[C@@H](C/C=C(\C)[C@@H](O[C@H]3C[C@H](OC)[C@@H](O[C@H]4C[C@H](OC)[C@@H](NC)[C@H](C)O4)[C@H](C)O3)[C@@H](C)/C=C/C=C3\CO[C@@H]4[C@H](O)C(C)=C[C@@H](C(=O)O1)[C@]34O)O2		17.2 µM (active)
O=S1(=O)OCC2C(CO1)C1(Cl)C(Cl)=C(Cl)C2(Cl)C1(Cl)Cl (stereo not drawn)	-0.139% (inactive)	
C#CCO	-0.11% (inactive)	
C=CCOC(=O)c1ccccc1N	1.09% (inactive)	
CN/C(=N\[N+](=O)[O-])NCc1cnc(Cl)s1	-1.11% (inactive)	
CC(C)NCC(O)c1ccccc1Cl (stereo not drawn)	-0.191% [at 42.5 µM] (inactive)	
O=C(O)[C@H](O)[C@@H](O)C(=O)O	0.238% (inactive)	
CC(C)[C@@H](Nc1ccc(C(F)(F)F)cc1Cl)C(=O)OC(C#N)c1cccc(Oc2ccccc2)c1 (stereo partly drawn)	-1.25% (inactive)	
CCC1(CC)C(=O)N=C(O)NC1=O	-2.82% (inactive)	
CC(=O)[O][Pb]([c]1ccccc1)([c]1ccccc1)[c]1ccccc1		2.43 µM (active)
CC(C)c1c(CN(C)C(C)Cc2ccccc2)n(C)n(-c2ccccc2)c1=O (stereo not drawn)	-0.0235% [at 42.5 µM] (inactive)	
Cc1nn(-c2cc(NS(C)(=O)=O)c(Cl)cc2Cl)c(=O)n1C(F)F	-4.84% (inactive)	
CCNS(=O)(=O)C(F)(F)C(F)(F)C(F)(F)C(F)(F)C(F)(F)C(F)(F)C(F)(F)C(F)(F)F	-0.363% (inactive)	
CCOP(=S)(OCC)Oc1cc(C)nc(N(CC)CC)n1	-0.697% (inactive)	
CNN	0.793% (inactive)	
O=P(Cl)(Cl)Cl	-1.52% (inactive)	
CCCCN(CCCC)C(=S)[S-].CCCCN(CCCC)C(=S)[S-].[Ni+2]	0.434% [at 42.5 µM] (inactive)	
CCOP(=O)(OCC)Oc1cc(C)nc(C(C)C)n1	0.912% (inactive)	

Structure (SMILES)	caspase activation	Potency
CSSC		24.6 µM (active)
O=Cc1ccccc1	-0.172% (inactive)	
O=[N+]([O-])C(Br)Br	-1.91% (inactive)	
CNC(=O)O/N=C(\C)C(C)S(C)(=O)=O (stereo not drawn)	0.263% [at 872 µM] (inactive)	
O=NN(CCO)CCO	0.223% (inactive)	
Clc1c(Cl)c(Cl)c(Cl)c(Cl)c1Cl	-1.49% [at 8.39 µM] (inactive)	
COc1ccc(Cc2nccc3cc(OC)c(OC)cc23)cc1OC	-2.09% [at 42.5 µM] (inactive)	
CC(C)N(C(=O)SC/C(Cl)=C/Cl)C(C)C	1.77% (inactive)	
Nc1c(Cl)c(Cl)c(Cl)c(Cl)c1Cl	-0.766% (inactive)	
O=C(NC(=O)c1c(F)cccc1F)Nc1ccc(Oc2ccc(C(F)(F)F)cc2Cl)cc1F	-3.54% (inactive)	
CC(C)=CCN1CC[C@@]2(C)c3cc(O)ccc3C[C@@H]1[C@@H]2C	-1.53% (inactive)	
C=CC(=C)C	-0.699% (inactive)	
CCCN	0.361% (inactive)	
BrCCCBr	-0.205% (inactive)	
Nc1ccccc1-c1ccccc1	2.3% (inactive)	
O.O.O.O=C([O-])[C@H]([O-])[C@@H]([O-])C(=O)[O-].O=C([O-])[C@H]([O-])[C@@H]([O-])C(=O)[O-].[K+].[K+].[Sb+3].[Sb+3]	-8.93% (inactive)	
CCC[CH2][Sn]([CH2]CCC)([CH2]CCC)[CH2]CCC		68.6 µM (active)
C[N+]1(C)[C@@H]2CC[C@H]1CC(OC(=O)C(CO)c1ccccc1)C2 (stereo partly drawn)	-0.251% [at 42.5 µM] (inactive)	
O=c1c2ccccc2c(=O)c2c1cc(Cl)c1[nH]c3c([nH]c12)c(Cl)cc1c(=O)c2ccccc2c(=O)c13	-1.47% (inactive)	
